Measurements taken from PubChem BioAssay.
Active and inactive are the calls of the source.

What was measured:
[1] = adipocyte viability effects, profiling panel, cell-based, 3T3-L1 adipocytes, calcein-AM fluorescence, 48 h, basal (AID 1163); conditions: 3T3-L1 adipocytes viability, higher = more signal
[2] = HepG2 cell viability effects, profiling panel, calcein-AM fluorescence, 48 h, basal (AID 1164); conditions: higher = more signal
[3] = MM1S cell viability effects, profiling panel, calcein-AM fluorescence, 48 h, basal (AID 1165); conditions: higher = more signal;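 also: viability of MM1S multiple myeloma cells under basal unstimulated conditions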
[4] = basal RPMI8226 viability, no added stimulus, profiling panel, cell-based, calcein-AM fluorescence, 48 h, PK04 Diversity Set (AID 1166); conditions: RPMI8226 myeloma viability, higher = more signal;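 also: cells grown under basal conditions without added stimulus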
[5] = basal HepG2 mitochondrial membrane potential changes, profiling panel, cell-based, JC-1 fluorescence, 24 h, 100 nL compound (AID 1167); conditions: higher = more signal
[6] = basal 3T3-L1 adipocyte mitochondrial potential changes, profiling panel, cell-based, JC-1 fluorescence, 3T3-L1 adipocytes, 24 h, 100 nL compound (AID 1168); conditions: JC-1 mitochondrial fluorescence, higher = more signal, called active from +8 up or from −8 down
[7] = basal RPMI8226 mitochondrial membrane potential changes, profiling panel, cell-based, JC-1 fluorescence, 24 h, 100 nL compound (AID 1169); conditions: RPMI8226 myeloma, JC-1 mitochondrial potential fluorescence, higher = more signal
[8] = basal MM1S mitochondrial membrane potential changes, profiling panel, cell-based, JC-1 fluorescence, 24 h, 100 nL compound (AID 1170); conditions: higher = more signal
[9] = A549 lung cancer cell viability effects, profiling panel, resazurin fluorescence, 24 h, PK04 Diversity Set (AID 1171); conditions: higher = more signal, called active from +8 up or from −8 down
[10] = HepG2 liver cancer cell viability effects, profiling panel, resazurin fluorescence, 24 h, PK04 Diversity Set (AID 1172); conditions: higher = more signal
[11] = basal S. cerevisiae growth modulation, no modifier, primary screen, OD600, strain BY4716, 24 h, basal condition (AID 1173); conditions: OD600, 24 h, higher = more signal, called active from +8 up or from −8 down
[12] = MM1S myeloma cell viability, profiling panel, resazurin fluorescence, basal, 24 h, PK04 Diversity Set (AID 1174); conditions: higher = more signal, called active from +8 up or from −8 down;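 also: MM1S multiple myeloma cell line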
[13] = target: Dihydroorotate dehydrogenase (quinone), mitochondrial (Plasmodium falciparum (isolate 3D7)) (UniProt Q08210); assay: PfDHODH enzyme inhibitors, primary screen, biochemical, C-terminal His tag, absorbance 600 nm (AID 1175); conditions: DCIP absorbance 600 nm, higher = more signal, called active from +8 up or from −8 down;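 also: recombinant parasite enzyme with a five histidine tag at its C terminus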
[14] = S. cerevisiae RM11-1a growth modifiers, primary screen, strain RM11-1a, OD600, basal, 24 h (AID 1177); conditions: OD600, 24 h, higher = more signal, called active from +8 up or from −8 down;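 also: cultures grown under basal conditions with no added stressor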
[15] = E. coli acrAB mutant growth effects, primary screen, E. coli filamentation inducers, strain DRC39, OD650, 24 h (AID 1178); conditions: higher = more signal, called active from +8 up or from −8 down;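 also: growth measured as culture turbidity by optical density at 650 nm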
[16] = E. coli acrAB mutant growth effects, primary screen, E. coli filamentation inducers, strain DRC39, OD650, 48 h (AID 1179);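 also: screen aims at cell division blockers that make cells filament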; conditions: E. coli DRC39 delta-acrAB growth, higher = more signal, called active from +8 up or from −8 down
[17] = RPMI8226 myeloma cell viability, profiling panel, resazurin fluorescence, basal, 24 h, PK04 Diversity Set (AID 1180); conditions: higher = more signal;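 also: RPMI8826 multiple myeloma cell line at 5000 cells per well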
[18] = target: E3 ubiquitin-protein ligase XIAP (Homo sapiens) (UniProt P98170); assay: XIAP binders, primary screen, biophysical, small-molecule microarray, fluorescence 635 nm (AID 1181); conditions: small-molecule microarray binding, higher = more signal;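 also: score merges 667 nm emission and signal to noise over triplicate slides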
[19] = test system: XIP peptide (Xip251-270) binding; assay: small-molecule binders of XIP peptide, primary screen, biochemical, small-molecule microarray, fluorescence 635/667 nm, 0.1 µg/mL protein (AID 1182); conditions: fluorescent protein binding, 635 nm, higher = more signal, called active from +8 up or from −8 down
XIP peptide (Xip251-270) = assay: small-molecule binders of XIP peptide, primary screen, biochemical, small-molecule microarray, fluorescence 635/667 nm, 0.5 µg/mL protein (AID 1183); conditions: small-molecule microarray binding, fluorescence 635 nm; higher = more signal

Sequence of E3 ubiquitin-protein ligase XIAP (Homo sapiens) (P98170 whole entry, looked up): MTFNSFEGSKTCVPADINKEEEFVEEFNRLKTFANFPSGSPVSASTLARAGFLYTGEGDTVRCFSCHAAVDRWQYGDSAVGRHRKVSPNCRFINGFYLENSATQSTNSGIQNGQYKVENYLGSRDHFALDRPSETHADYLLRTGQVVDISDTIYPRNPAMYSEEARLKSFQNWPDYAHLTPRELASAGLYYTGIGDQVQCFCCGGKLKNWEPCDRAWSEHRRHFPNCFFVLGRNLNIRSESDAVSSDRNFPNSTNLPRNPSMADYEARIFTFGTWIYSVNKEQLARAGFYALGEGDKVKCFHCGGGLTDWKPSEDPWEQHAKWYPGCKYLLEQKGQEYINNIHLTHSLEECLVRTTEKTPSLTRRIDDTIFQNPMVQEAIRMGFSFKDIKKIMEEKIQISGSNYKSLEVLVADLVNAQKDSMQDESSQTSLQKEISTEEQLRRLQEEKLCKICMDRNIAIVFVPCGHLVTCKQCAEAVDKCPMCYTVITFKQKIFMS
Sequence of Dihydroorotate dehydrogenase (quinone), mitochondrial (Plasmodium falciparum (isolate 3D7)) (Q08210 whole entry, looked up): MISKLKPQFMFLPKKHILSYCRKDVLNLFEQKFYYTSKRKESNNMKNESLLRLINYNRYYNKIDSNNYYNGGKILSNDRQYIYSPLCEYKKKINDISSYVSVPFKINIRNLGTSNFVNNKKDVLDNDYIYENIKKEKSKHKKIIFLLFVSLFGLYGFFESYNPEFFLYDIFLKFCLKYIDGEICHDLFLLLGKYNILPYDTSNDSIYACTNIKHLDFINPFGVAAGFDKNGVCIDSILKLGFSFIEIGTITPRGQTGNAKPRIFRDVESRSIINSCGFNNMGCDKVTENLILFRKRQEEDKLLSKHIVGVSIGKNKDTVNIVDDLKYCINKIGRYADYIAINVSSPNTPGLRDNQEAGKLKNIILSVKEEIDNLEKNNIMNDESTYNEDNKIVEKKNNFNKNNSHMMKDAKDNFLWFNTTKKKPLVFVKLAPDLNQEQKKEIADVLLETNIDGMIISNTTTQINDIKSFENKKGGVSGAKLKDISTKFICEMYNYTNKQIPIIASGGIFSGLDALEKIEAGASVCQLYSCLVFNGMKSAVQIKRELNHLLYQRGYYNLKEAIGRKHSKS

CC(C)C(=C=CC[C@H](O)c1ccc(OCCO)cc1)C[C@H](O)COCc1ccccc1
z-score [1]: 0.475 | z-score [2]: -0.822 | z-score [3]: -3.38 | z-score [4]: -3.77 | z-score [5]: 0.296 | z-score [6]: 0.371 (inactive) | z-score [7]: -0.625 | z-score [8]: -1.36 | z-score [9]: 0.515 (inactive) | z-score [10]: 0.657 | z-score [11]: -3.15 (inactive) | z-score [12]: -1.83 (inactive) | composite z-score [13]: -1.09 (inactive) | z-score [14]: 1.04 (inactive) | z-score [15]: 1.35 (inactive) | z-score [16]: 0.883 (inactive) | z-score [17]: -0.0676 | composite z-score [18]: -0.0233 | composite z-score [19]: 0.941 (inactive) | composite z-score (XIP peptide (Xip251-270)): 0.0727

CC(=O)NCCCC[C@@H]1NC(=O)[C@@H]2C[C@H](C(=O)O)[C@H](c3cccc(OCCO)c3)N2C1=O
z-score [1]: 0.75 | z-score [2]: -0.988 | z-score [3]: -1.8 | z-score [4]: 0.267 | z-score [5]: 1.31 | z-score [6]: 0.317 (inactive) | z-score [7]: 0.501 | z-score [8]: 0.483 | z-score [9]: 0.537 (inactive) | z-score [10]: 0.377 | z-score [11]: 0.178 (inactive) | z-score [12]: 0.636 (inactive) | composite z-score [13]: -0.252 (inactive) | z-score [14]: 1.2 (inactive) | z-score [15]: 0.504 (inactive) | z-score [16]: 0.167 (inactive) | z-score [17]: 0.873 | composite z-score [18]: -0.363 | composite z-score [19]: 1.41 (inactive) | composite z-score (XIP peptide (Xip251-270)): 1

CCCCC(=C=CC[C@H](O)c1cccc(OCCO)c1)CCO
z-score [1]: 1.07 | z-score [2]: -0.693 | z-score [3]: -1 | z-score [4]: -0.257 | z-score [5]: 0.733 | z-score [6]: 0.439 (inactive) | z-score [7]: 0.12 | z-score [8]: -0.0531 | z-score [9]: 1.7 (inactive) | z-score [10]: 0.529 | z-score [11]: -1.41 (inactive) | z-score [12]: 1.31 (inactive) | composite z-score [13]: -0.802 (inactive) | z-score [14]: -0.114 (inactive) | z-score [15]: 1.3 (inactive) | z-score [16]: 0.749 (inactive) | z-score [17]: 0.837 | composite z-score [18]: 0.0458 | composite z-score [19]: 0.511 (inactive) | composite z-score (XIP peptide (Xip251-270)): -0.97

CCOC(=O)C[C@H]1[C@H](OC(=O)c2ccc(-c3ccccc3)cc2)[C@@H](NC(=O)C2CCCCC2)c2cc(OCCCO)ccc2N1C(=O)c1ccc2ccccc2n1
z-score [1]: 1.25 | z-score [2]: -0.0303 | z-score [3]: 0.881 | z-score [4]: 0.179 | z-score [5]: 2.69 | z-score [6]: 1.82 (inactive) | z-score [7]: -0.953 | z-score [8]: 0.717 | z-score [9]: 1.02 (inactive) | z-score [10]: 1.24 | z-score [11]: -0.275 (inactive) | z-score [12]: 1.22 (inactive) | composite z-score [13]: 0.478 (inactive) | z-score [14]: -1.33 (inactive) | z-score [15]: 1.56 (inactive) | z-score [16]: 0.999 (inactive) | z-score [17]: 0.509 | composite z-score [18]: 0.158 | composite z-score [19]: 0.29 (inactive) | composite z-score (XIP peptide (Xip251-270)): 0.0417

COc1ccc([Si](C)(C)[C@H]2[C@H](CC(=O)N(CCO)Cc3ccccc3)O[C@@]3(C(=O)N(Cc4cccc(N5C(=O)COc6ccccc65)c4)c4ccccc43)[C@@H]2C)cc1
z-score [1]: 0.446 | z-score [2]: -0.647 | z-score [3]: -0.945 | z-score [4]: -2.66 | z-score [5]: 0.502 | z-score [6]: 1.2 (inactive) | z-score [7]: -0.943 | z-score [8]: -0.397 | z-score [9]: -0.899 (inactive) | z-score [10]: 0.0785 | z-score [11]: 0.337 (inactive) | z-score [12]: -1.48 (inactive) | composite z-score [13]: -0.149 (inactive) | z-score [14]: 2.62 (inactive) | z-score [15]: 2.07 (inactive) | z-score [16]: 2.13 (inactive) | z-score [17]: -2.97 | composite z-score [18]: 0.0727 | composite z-score [19]: 1.65 (inactive) | composite z-score (XIP peptide (Xip251-270)): 0.727

C=C(CCCC)/C(=C/C[C@@H](OC(=O)c1ccncc1)c1ccc(OCCO)cc1)c1cnc2ccccc2c1
z-score [1]: 1.56 | z-score [2]: -0.375 | z-score [3]: -1.52 | z-score [4]: -0.393 | z-score [5]: 2.07 | z-score [6]: -0.0617 (inactive) | z-score [7]: -0.344 | z-score [8]: 0.279 | z-score [9]: 0.395 (inactive) | z-score [10]: 0.0347 | z-score [11]: -2.64 (inactive) | z-score [12]: 0.803 (inactive) | composite z-score [13]: -2.2 (inactive) | z-score [14]: 0.365 (inactive) | z-score [15]: 1 (inactive) | z-score [16]: 0.734 (inactive) | z-score [17]: 1.59 | composite z-score [18]: -0.035 | composite z-score [19]: 0.384 (inactive) | composite z-score (XIP peptide (Xip251-270)): 0.697

CC(C)N1CC=CC23O[C@@H]4/C=C\CCCOC(=O)C4[C@H]2C(=O)N(CCCO)[C@@H]3C1=O (stereo not given in full)
z-score [1]: 0.834 | z-score [2]: 0.152 | z-score [3]: 0.827 | z-score [4]: 0.311 | z-score [5]: 0.795 | z-score [6]: 0.32 (inactive) | z-score [7]: 0.747 | z-score [8]: 0.789 | z-score [9]: 0.817 (inactive) | z-score [10]: 0.129 | z-score [11]: 0.11 (inactive) | z-score [12]: 0.791 (inactive) | composite z-score [13]: -0.506 (inactive) | z-score [14]: 1.05 (inactive) | z-score [15]: 1.36 (inactive) | z-score [16]: 1.25 (inactive) | z-score [17]: 1.78 | composite z-score [18]: 0.0126 | composite z-score [19]: 0.015 (inactive) | composite z-score (XIP peptide (Xip251-270)): -0.556

COC(=O)C(CC#Cc1ccc2c(c1)[C@]1(C(=O)N2)[C@H](C(=O)O)[C@H]2C(=O)O[C@H](c3ccccc3)[C@H](c3ccccc3)N2[C@@H]1c1ccc(OCCO)cc1)C(=O)OC
z-score [1]: 0.313 | z-score [2]: 1.27 | z-score [3]: -2.5 | z-score [4]: -3.54 | z-score [5]: -0.532 | z-score [6]: 0.587 (inactive) | z-score [7]: -0.746 | z-score [8]: 0.171 | z-score [9]: 0.7 (inactive) | z-score [10]: 0.821 | z-score [11]: -0.842 (inactive) | z-score [12]: 1.22 (inactive) | composite z-score [13]: -15.4 (active) | z-score [14]: 0.338 (inactive) | z-score [15]: 1.6 (inactive) | z-score [16]: 1.72 (inactive) | z-score [17]: -2.37 | composite z-score [18]: -0.207 | composite z-score [19]: 1.68 (inactive) | composite z-score (XIP peptide (Xip251-270)): 0.836

C[C@@H](OCc1ccccc1)C1NC(=O)[C@@]23C(=O)N[C@@H](Cc4ccccc4)C2[C@H](C)[C@@]2(C)O[C@H]2C3/C=C/C/C=C\CNC(=O)[C@@H]2CCCN2C1=O (stereo not given in full)
z-score [1]: 0.812 | z-score [2]: 0.11 | z-score [3]: -1.11 | z-score [4]: -0.722 | z-score [5]: 2.87 | z-score [6]: 0.566 (inactive) | z-score [7]: 0.0782 | z-score [8]: 1.19 | z-score [9]: 1.46 (inactive) | z-score [10]: 0.432 | z-score [11]: -1.9 (inactive) | z-score [12]: 0.556 (inactive) | composite z-score [13]: -0.0867 (inactive) | z-score [14]: -0.421 (inactive) | z-score [15]: 2.53 (inactive) | z-score [16]: 1.66 (inactive) | z-score [17]: 0.685 | composite z-score [18]: 0.176 | composite z-score [19]: 0.187 (inactive) | composite z-score (XIP peptide (Xip251-270)): -1.05
